# Experimental data published in PubChem BioAssay (NCATS).
# Values joined by “and” are separate entries in the source; they are usually repeats but may differ in a detail not shown here. Equal values may be shown once. Inconclusive results are not listed. Entries that show only a call come without a potency. Some structures have more than one record in an assay (separate samples or runs), and their calls can disagree. Active and inactive are the calls of the source. Unless noted, calls come from the whole dose curve; as a rule, active = well fitted curve in the direction sought with a large enough effect; inconclusive = small, poorly fitted or top-dose-only effect, or another doubt; inactive = no such curve, though single readings can be large; an effect the other way counts as inactive or inconclusive. Where a SMILES comes first, the peptide text is derived from it.
# Assays:
# [1] = molecular target: Glucocorticoid receptor (Homo sapiens) (UniProt P04150); assay: GR-GFP Redistribution (AID 450;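 active = compounds whose dose series gives a full or clear partial fitted curve of increased nuclear translocation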; note: potency is the fitted concentration of half-maximal effect); conditions: U2OS GR-GFP nuclear translocation, laser cytometry, 2 h
# Glucocorticoid receptor (Homo sapiens), sequence (P04150 whole entry, looked up, the tested form may be a part): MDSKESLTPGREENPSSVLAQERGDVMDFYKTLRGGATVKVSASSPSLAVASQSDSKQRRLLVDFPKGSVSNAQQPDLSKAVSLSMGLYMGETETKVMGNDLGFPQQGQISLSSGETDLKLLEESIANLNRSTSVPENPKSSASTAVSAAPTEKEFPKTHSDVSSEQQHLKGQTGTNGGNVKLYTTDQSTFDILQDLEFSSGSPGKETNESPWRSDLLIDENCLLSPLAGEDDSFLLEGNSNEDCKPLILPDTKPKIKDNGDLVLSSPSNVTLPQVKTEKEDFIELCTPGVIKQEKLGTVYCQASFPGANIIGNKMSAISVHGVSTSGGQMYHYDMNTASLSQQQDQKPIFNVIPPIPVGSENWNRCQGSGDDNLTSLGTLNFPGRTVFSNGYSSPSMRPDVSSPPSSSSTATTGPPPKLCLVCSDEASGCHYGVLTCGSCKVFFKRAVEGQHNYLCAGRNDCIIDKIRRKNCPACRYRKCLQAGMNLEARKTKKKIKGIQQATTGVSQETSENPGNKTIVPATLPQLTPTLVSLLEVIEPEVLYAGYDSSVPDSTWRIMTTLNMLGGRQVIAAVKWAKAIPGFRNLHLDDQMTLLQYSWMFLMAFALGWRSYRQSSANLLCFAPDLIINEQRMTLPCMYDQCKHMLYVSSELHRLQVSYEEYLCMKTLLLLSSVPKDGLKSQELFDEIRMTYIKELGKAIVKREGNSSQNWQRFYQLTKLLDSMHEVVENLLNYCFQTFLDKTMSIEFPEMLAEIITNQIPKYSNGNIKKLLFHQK
# [2] = molecular target: Glucocorticoid receptor (Homo sapiens) (UniProt P04150); assay: GR-EFC Redistribution (AID 451; calls by dose curve; note: potency is the fitted concentration of half-maximal effect); conditions: CHO-K1 GR-EFC translocation, beta-gal luminescence, 2 h
# Outline: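 Translocation of GR-ED fusion to nuclear EA restores b-gal, read by luminescence after 1 h room-temperature detection. Engineered CHO-K1 biosensor cells, 1,000/well, exposed 2 h at 37 C to titrations up to 46 uM final.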
# [3] = molecular target: Guanine nucleotide-binding protein G(i) subunit alpha-1 (Homo sapiens) (UniProt P63096); assay: qHTS Assay for Inhibitors of RGS12 GoLoco Motif Activity (Green Fluorophore) (AID 879);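 note: negative values mean loss of peptide binding seen as reduced polarization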
# Guanine nucleotide-binding protein G(i) subunit alpha-1 (Homo sapiens), sequence (P63096 whole entry, looked up): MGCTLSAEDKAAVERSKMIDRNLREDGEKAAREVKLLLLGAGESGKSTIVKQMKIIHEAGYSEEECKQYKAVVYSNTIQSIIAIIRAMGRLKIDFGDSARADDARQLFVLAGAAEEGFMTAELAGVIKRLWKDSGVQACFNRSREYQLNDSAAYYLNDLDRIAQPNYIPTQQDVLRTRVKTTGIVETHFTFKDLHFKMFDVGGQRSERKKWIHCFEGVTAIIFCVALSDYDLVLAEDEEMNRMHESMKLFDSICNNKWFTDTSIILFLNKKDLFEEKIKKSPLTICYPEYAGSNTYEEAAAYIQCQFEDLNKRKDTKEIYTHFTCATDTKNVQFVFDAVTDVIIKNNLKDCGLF
# Outline: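 A drop in FITC polarization marked displacement of the FITC-tagged RGS12 GoLoco peptide (10 nM) from Gαi1 (50 nM). Compounds were incubated 10 min at room temperature in Tris pH 7.5 buffer containing 150 mM NaCl, 0.1 mM GDP and 0.05% NP40; unlabeled peptide titration served as control.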
# [4] = molecular target: Pyruvate kinase (Leishmania mexicana) (UniProt Q27686); assay: qHTS Validation Assay for Inhibitors of Leishmania Mexicana Pyruvate Kinase (AID 945)
# Pyruvate kinase (Leishmania mexicana), sequence (Q27686 2-499 E452W): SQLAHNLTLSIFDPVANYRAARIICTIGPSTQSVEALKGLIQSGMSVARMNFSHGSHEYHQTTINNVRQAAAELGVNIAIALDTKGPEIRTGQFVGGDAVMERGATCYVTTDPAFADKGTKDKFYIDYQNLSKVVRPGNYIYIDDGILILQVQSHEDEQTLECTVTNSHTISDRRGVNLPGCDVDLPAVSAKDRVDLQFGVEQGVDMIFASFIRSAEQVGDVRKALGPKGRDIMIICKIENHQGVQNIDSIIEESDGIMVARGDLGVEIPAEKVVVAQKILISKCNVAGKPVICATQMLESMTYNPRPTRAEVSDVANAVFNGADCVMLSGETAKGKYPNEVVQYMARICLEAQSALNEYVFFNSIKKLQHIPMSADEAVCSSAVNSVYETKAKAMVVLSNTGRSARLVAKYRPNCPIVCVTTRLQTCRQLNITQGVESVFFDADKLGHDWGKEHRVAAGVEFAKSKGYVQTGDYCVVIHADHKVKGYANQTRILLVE
# Outline: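 qHTS eight-point titrations against 0.2 nM LmPYK (E451W) in imidazole buffer pH 7.2 with 0.5 mM PEP, 0.1 mM ADP; 1 h, room temperature. Readout: PKLight luminescence, normalized to neutral DMSO wells.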
# [5] = molecular target: Pyruvate kinase PKM (Homo sapiens) (UniProt P14618); assay: qHTS Assay for Activators of Human Muscle Pyruvate Kinase (AID 954; active = well fitted curve in the direction sought with a large enough effect, not every such curve was filed as active)
# Pyruvate kinase PKM (Homo sapiens), sequence (P14618 whole entry, looked up): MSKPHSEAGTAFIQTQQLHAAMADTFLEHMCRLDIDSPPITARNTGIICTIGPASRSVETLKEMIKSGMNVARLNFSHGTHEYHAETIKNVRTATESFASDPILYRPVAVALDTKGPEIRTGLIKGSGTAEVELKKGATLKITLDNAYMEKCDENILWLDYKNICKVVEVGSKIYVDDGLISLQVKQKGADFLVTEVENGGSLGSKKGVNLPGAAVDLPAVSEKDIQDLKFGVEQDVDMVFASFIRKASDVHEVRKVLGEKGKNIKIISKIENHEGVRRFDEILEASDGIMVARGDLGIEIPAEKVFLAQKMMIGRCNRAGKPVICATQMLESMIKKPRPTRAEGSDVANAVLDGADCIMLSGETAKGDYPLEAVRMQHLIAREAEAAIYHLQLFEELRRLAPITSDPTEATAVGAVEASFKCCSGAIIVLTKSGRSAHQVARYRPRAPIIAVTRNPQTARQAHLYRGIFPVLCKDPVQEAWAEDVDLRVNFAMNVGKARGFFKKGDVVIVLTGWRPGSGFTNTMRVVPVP
# Outline: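 PKM2, human, >95% pure, 0.1 nM; PEP 0.5 mM (Km), ADP 0.1 mM; 50 mM imidazole pH 7.2, 50 mM KCl, 0.01% Tween 20, 0.05% BSA; 1 h RT; luciferase luminescence readout.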
# [6] = molecular target: Alpha-galactosidase (Coffea arabica) (UniProt Q42656); assay: Counterscreen for Glucocerebrosidase Inhibitors: qHTS Assay for Coffee Bean alpha-Galactosidase at pH 4.5 (AID 957)
# Alpha-galactosidase (Coffea arabica), sequence (Q42656 whole entry, looked up): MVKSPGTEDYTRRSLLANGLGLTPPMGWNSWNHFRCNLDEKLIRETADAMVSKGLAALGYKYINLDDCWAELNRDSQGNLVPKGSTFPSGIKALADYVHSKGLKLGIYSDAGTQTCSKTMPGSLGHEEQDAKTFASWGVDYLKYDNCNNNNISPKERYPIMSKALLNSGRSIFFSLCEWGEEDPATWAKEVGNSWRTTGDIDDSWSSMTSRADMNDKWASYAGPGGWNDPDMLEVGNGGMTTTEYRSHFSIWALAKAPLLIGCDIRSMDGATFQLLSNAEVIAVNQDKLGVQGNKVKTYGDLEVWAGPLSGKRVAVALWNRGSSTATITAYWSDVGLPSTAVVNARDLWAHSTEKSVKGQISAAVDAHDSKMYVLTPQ
# Outline: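 Quantitative HTS of compounds (0.7 nM to 77 uM) against coffee bean alpha-galactosidase at pH 4.5, measuring 4-methylumbelliferone fluorescence released from 80 uM substrate.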
# [7] = molecular target: alpha-glucosidase (Oryza sativa, rice) (UniProt Q653V4); assay: Counterscreen for Glucocerebrosidase Inhibitors: qHTS Assay for Rice alpha-Glucosidase at pH 5.0 (AID 997)
# Outline: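 Endpoint fluorogenic assay at pH 5.0: compounds (0.7 nM to 77 uM) titrated against 4 nM rice enzyme and 400 uM 4-MU-alpha-glucoside for 20 min at room temperature; NaOH/glycine stop, read ex 365/em 440 nm, Hill-fitted AC50.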
# [8] = molecular target: Alpha-galactosidase (Coffea arabica) (UniProt Q42656); assay: Counterscreen for Glucocerebrosidase Inhibitors: qHTS Assay for Coffee Bean alpha-Galactosidase at pH 5.9 (AID 998)
# Outline: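 Fluorogenic 4-MU substrate hydrolysis, 80 uM substrate and 2 nM coffee bean alpha-galactosidase, pH 5.9 citrate buffer, 20 min at room temperature, then NaOH/glycine stop. Titration 0.7 nM–77 uM, normalized to no-enzyme and enzyme controls, AC50 via Hill equation.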
# [9] = molecular target: Ubiquitin carboxyl-terminal hydrolase 1 (Homo sapiens) (UniProt O94782); assay: Inhibitors of USP1/UAF1: Pilot qHTS (AID 504865);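 note: rhodamine fluorescence freed from ubiquitin-rhodamine substrate followed over time; top concentration of the series differs between compounds; nearly all actives have a fitted effect of over 35% in size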
# Ubiquitin carboxyl-terminal hydrolase 1 (Homo sapiens), sequence (O94782 whole entry, looked up): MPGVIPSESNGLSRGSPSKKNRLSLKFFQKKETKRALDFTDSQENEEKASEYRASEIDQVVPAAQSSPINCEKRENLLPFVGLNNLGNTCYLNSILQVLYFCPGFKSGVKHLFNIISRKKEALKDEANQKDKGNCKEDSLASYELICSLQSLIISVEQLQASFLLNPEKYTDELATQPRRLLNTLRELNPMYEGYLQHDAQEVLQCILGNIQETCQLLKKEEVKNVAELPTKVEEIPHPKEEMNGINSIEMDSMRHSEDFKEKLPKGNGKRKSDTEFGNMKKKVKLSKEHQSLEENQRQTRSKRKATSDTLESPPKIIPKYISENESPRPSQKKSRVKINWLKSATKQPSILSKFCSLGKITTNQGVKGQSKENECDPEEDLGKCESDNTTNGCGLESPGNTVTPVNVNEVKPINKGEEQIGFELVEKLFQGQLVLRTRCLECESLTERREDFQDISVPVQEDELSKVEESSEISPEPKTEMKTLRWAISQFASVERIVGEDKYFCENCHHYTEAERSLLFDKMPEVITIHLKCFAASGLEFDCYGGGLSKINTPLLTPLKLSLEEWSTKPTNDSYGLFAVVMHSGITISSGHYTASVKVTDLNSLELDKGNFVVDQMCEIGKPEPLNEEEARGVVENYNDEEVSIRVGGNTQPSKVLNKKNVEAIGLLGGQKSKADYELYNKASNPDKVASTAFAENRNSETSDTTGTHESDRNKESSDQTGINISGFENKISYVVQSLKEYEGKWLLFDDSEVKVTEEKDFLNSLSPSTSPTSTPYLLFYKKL
# Outline: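 In 50mM HEPES pH 7.8 containing 0.5mM EDTA, 1mM TCEP, 0.1 mg/ml BSA and 0.01% Tween-20, 1nM USP1/UAF1 is exposed to compound for 15 min, then Ub-Rho (150nM final) is added and fluorescence is read over time.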
# [10] = molecular target: 3',5'-cyclic-AMP phosphodiesterase 4B (Homo sapiens) (UniProt Q07343); assay: qHTS Assay for Inhibitors of PDE-IV (AID 607; active = well fitted activation curve with a large enough effect in the main read-out, with a control signal flat, not every such curve was filed as active)
# Outline: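 The readout is membrane depolarisation from a cAMP-sensing CNG channel, detected with a potential dye at ex 535/em 590. Cells were HEK293-derived (endogenous PDE-IV) at 1000 cells/well, titrated up to 22.9 uM final.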
# [11] = Counterscreen qHTS for small molecule stabilizers of the endoplasmic reticulum resident proteome: GLuc-NoTag assay (AID 1508627); note: potency is the fitted concentration of half-maximal effect
# Outline: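 Counterscreen line: SH-SY5Y-GLuc-NoTag cells, treated with compound 19 hr before a 4 hr, 100 nM thapsigargin calcium depletion. Secreted Gaussia luciferase in the medium was measured by luminescence after coelenterazine was added (0.07x final), with cells unlysed.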
# [12] = tested on: Zika virus NS2B-NS3 protease; assay: Primary screen GU AMC qHTS for Zika virus inhibitors (AID 1347154); note: nearly all actives have a fitted effect of over 70% in size
# Outline: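 Fluorogenic AMC-substrate cleavage by noncovalent NS2B-NS3 protease complex (25 nM, pH 8.0 Tris buffer with Tween 20) followed for 15 minutes at room temperature (~20% conversion). Percent inhibition from ex340/em450 signal change, fitted by 4-parameter Hill equation.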
# [13] = Primary qHTS for small molecule stabilizers of the endoplasmic reticulum resident proteome: Secreted ER Calcium Modulated Protein (SERCaMP) assay (AID 1508630); note: potency is the fitted concentration of half-maximal effect
# Outline: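 The SH-SY5Y reporter protocol was run at 3 concentrations up to 38.3 uM (primary) or 11 concentrations (follow-up): 16 h compound, 100 nM thapsigargin for 4 h, then extracellular luciferase luminescence.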
# [14] = AP1 Signaling Pathway (AID 357; active = well fitted curve in either direction with a large enough effect, not every such curve was filed as active)
# Outline: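 ME-180 cells with beta-lactamase reporter under AP-1 response element, stimulated with EC50 EGF; compounds tested in titration series, 5 h at 37 °C. CCF4 substrate added 2.5 h at room temperature; 460/530 nm emission ratio gave %activity and AC50.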
# [15] = molecular target: Cytochrome P450 1A2 (Homo sapiens) (UniProt P05177); assay: p450-cyp1a2 (AID 410; calls by dose curve; note: potency is the fitted concentration of half-maximal effect)
# Cytochrome P450 1A2 (Homo sapiens), sequence (P05177 whole entry, looked up): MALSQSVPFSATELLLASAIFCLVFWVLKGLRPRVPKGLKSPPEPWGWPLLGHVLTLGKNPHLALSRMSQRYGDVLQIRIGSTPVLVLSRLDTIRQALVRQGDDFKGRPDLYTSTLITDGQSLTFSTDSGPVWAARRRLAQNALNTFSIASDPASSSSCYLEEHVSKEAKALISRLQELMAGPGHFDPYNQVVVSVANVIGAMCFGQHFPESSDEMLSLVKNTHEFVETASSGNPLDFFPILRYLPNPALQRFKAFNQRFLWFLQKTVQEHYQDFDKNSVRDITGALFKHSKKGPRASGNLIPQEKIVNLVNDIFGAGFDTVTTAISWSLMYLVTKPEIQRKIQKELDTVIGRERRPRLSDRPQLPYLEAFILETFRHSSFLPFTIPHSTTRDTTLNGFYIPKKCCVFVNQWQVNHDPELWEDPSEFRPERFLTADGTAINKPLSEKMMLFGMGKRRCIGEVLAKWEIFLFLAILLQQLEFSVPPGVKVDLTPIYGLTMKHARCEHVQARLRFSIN
# Outline: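 Read-out is luminescence from luciferin produced by CYP1A2 demethylation of Luciferin-ME (100uM, at Km). Detection reagent stopped the 60 min NADPH-dependent reaction; signals were normalized to 57 uM furafylline.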
# [16] = Stat Signaling Pathway (AID 446; active = well fitted curve in either direction with a large enough effect, not every such curve was filed as active;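 note: ME-180 cervical cancer cells given 40 pM IL-6 alongside compound; SIE-controlled beta-lactamase reporter measured as 460/530 nm FRET emission ratio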)
# Outline: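 Emission at 460 and 530 nm (excitation 405 nm) reports SIE-controlled beta-lactamase in ME-180 cells. Cells received compound with 40 pM IL-6 for 5 hrs at 37 C; data scaled between 300 pM IL-6 and 125 nM JAK-inhibitor controls.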
# [17] = molecular target: Mitogen-activated protein kinase 10 (Mus musculus) (UniProt Q61831); assay: JNK3 AlphaScreen Assay (AID 530; active = well fitted curve in either direction with a large enough effect, not every such curve was filed as active;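 note: kinase came from lysate of stimulated human HepG2 cells; signal reports phosphorylation of biotinylated GST-cJun 1-79 at Ser73 with 10 µM ATP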)
# Outline: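 Kinase buffer: 20 mM Tris-HCl pH 7.6, 10 mM MgCl2, 1 mM DTT, 0.1 mM Na3VO4, 0.01% Tween-20; ATP 10 uM. Substrate biotin-GST-cJun(1-79), enzyme from activated HepG2 lysates. Detection by Ser73 phospho-antibody AlphaScreen.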
# [18] = molecular target: Muscarinic acetylcholine receptor M1 (Rattus norvegicus) (UniProt P08482); assay: qHTS Assay for Antagonists of Acetylcholine Muscarinic M1 Receptor: Measurement of IP-One Response (AID 944); note: nearly all actives have a fitted effect of over 75% in size
# Muscarinic acetylcholine receptor M1 (Rattus norvegicus), sequence (P08482 whole entry, looked up): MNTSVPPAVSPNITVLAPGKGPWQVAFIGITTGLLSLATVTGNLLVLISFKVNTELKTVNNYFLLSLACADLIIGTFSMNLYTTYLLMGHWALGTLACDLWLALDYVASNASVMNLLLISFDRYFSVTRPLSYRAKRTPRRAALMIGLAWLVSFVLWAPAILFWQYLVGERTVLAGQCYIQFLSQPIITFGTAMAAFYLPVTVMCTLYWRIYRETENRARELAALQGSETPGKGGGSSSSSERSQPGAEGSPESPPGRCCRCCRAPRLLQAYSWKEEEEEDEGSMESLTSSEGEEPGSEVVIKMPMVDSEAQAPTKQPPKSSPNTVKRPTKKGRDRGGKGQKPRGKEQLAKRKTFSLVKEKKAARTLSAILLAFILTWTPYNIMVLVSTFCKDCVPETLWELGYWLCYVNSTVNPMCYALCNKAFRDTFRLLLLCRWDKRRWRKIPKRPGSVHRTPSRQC
# Outline: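 Antagonism was measured as loss of carbachol-driven (EC80) IP1 accumulation in CHO cells carrying rat M1, using a homogeneous IP-One TR-FRET kit read at 620 and 665 nm.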
# [19] = qHTS Assay for Lipid Storage Modulators (AID 1519; calls by dose curve); conditions: Drosophila S3 cells, BODIPY lipid droplet/cell ratio, laser cytometry, cells loaded with oleic acid; for activity change, negative = inhibition: at 57.5 µM (top of the series)
# Outline: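 Cells seeded at 5,000 per well were treated with compounds over a concentration series and loaded with oleic acid (400 uM, as added). Lipid droplet fluorescence (488 nm excitation, 500-530 nm channel) was read by laser-scanning cytometry and normalized to 20 uM Triacsin C.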
# [20] = molecular target: DNA dC->dU-editing enzyme APOBEC-3G (Homo sapiens) (UniProt Q9HC16); assay: qHTS for inhibitors of Vif-A3G interactions: Validation (AID 588379)
# DNA dC->dU-editing enzyme APOBEC-3G (Homo sapiens), sequence (Q9HC16 whole entry, looked up): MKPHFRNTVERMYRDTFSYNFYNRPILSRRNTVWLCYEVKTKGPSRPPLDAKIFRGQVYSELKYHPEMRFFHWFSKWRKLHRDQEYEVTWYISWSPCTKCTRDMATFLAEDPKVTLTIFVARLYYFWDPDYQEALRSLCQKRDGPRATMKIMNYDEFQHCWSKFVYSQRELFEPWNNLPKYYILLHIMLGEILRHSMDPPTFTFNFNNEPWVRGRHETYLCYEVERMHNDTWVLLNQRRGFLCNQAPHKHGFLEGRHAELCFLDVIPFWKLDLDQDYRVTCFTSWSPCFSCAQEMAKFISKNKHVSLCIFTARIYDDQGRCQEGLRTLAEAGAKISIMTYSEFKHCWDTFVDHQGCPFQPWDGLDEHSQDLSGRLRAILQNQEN
# Outline: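 Yellow fluorescence (Ex 488, Em 500-530) of Vif-coexpressing HeLa A3G-eYFP cells, scanned by Acumen cytometer, reports blocked A3G degradation. Cells plated at 700/well overnight at 37 deg C before compound addition, then a further overnight compound incubation at 37 deg C.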
# [21] = measured here: cell count channel max response
# [22] = measured here: lipid channel max response
compound,measurement,setting,value
CNc1ccc2oc(C[C@H]3O[C@]4(CC[C@H]3C)O[C@H]([C@H](C)C(=O)c3ccc[nH]3)[C@H](C)C[C@H]4C)nc2c1C(=O)O,Potency,[1],> 46 µM (inactive)
same,Potency,[2],> 46 µM (inactive)
same,outcome,[3],inactive
same,outcome,[4],inactive
same,outcome,[5],inactive
same,outcome,[6],inactive
same,outcome,[7],inactive
same,outcome,[8],inactive
C=CCN1C[C@H](C)N([C@H](c2ccc(C(=O)N(CC)CC)cc2)c2cccc(O)c2)C[C@H]1C,Potency,[2],> 46 µM (inactive)
same,Potency,[9],inactive
C[C@H]1C[C@H](C)C(=O)[C@@H]([C@H](O)CC2CC(=O)NC(=O)C2)C1,Potency,[10],inactive
same,Potency,[11],1.58 µM (active)
COc1ccc2c(CCN)c[nH]c2c1,Potency,[12],inactive
same,Potency,[13],inactive
CCCCCCCCCCCCCCCC(=O)OC[C@H](COP(=O)([O-])OCC[N+](C)(C)C)OC(C)=O,"activity change, negative = inhibition",[12],9.56% [at 6.83 µM] (inactive)
same,"activity change, negative = inhibition",[13],-14.9% [at 3.88 µM] (inactive)
CCCN(C/C=C/I)C1CCc2ccc(O)cc2C1 (stereo not given),Potency,[12],inactive
same,Potency,[13],inactive
CCCCC[C@@H](/C=C/C=C\CCCCCCCC(=O)O)OO,"activity change, negative = inhibition",[12],3.22% [at 0.59 µM] (inactive)
same,"activity change, negative = inhibition",[13],-19.4% [at 0.478 µM] (inactive)
NCC(CC(=O)O)c1ccc(Cl)s1 (stereo not given),Potency,[12],inactive
same,Potency,[13],inactive
Cc1[nH]c2ccc(Cl)cc2c1C1=CCNCC1,Potency,[12],inactive
same,Potency,[13],35.5 µM (active)
Clc1ccc(C2CC3CCC2N3)cn1 (stereo not given),Potency,[12],inactive
same,Potency,[13],inactive
CC(C)(C)NC[C@H](O)COc1cccc2[nH]c(C#N)cc12,Potency,[12],inactive
same,Potency,[13],inactive
C/C=C1/C[N@@+]2(C)CC[C@]34C(=C(C=O)[C@H]1C[C@H]32)Nc1ccccc14,Potency,[12],inactive
same,Potency,[13],inactive
Cc1o[nH]c(=O)c1C[C@H](N)C(=O)O,outcome,[14],inactive
same,Potency,[15],inactive and 31.6 µM (active)
same,outcome,[16],inactive
same,Potency,[1],> 46 µM (inactive)
same,Potency,[2],> 46 µM (inactive)
same,outcome,[17],inactive
same,outcome,[3],inactive
same,Potency,[18],inactive
same,outcome,[4],inactive
same,outcome,[5],inactive
same,outcome,[6],inactive
same,outcome,[7],inactive
same,outcome,[8],inactive
same,"activity change, negative = inhibition",[19],5.07% (inactive) and 0.872% (inactive) and 1.49% (inactive)
same,max response,[19]; [21],9.71% and 20.6% and -4.26%
same,max response,[19]; [22],15.4% and 23.1% and -1.44%
same,Potency,[20],inactive
same,Potency,[12],inactive
same,Potency,[13],inactive
COc1cccc2c1C13CC[N+]4(CC5CC5)CO[C@]1(CCC(=O)C3)C4C2,Potency,[12],inactive
same,Potency,[13],inactive
COc1ccc(-n2nc(C(F)(F)F)cc2-c2ccc(Cl)cc2)cc1,outcome,[14],inactive
same,Potency,[15],0.501 µM (active)
same,outcome,[16],inactive
same,Potency,[2],> 46 µM (inactive)
same,outcome,[3],inactive
same,outcome,[4],inactive
same,outcome,[5],inactive
same,outcome,[6],inactive
same,outcome,[7],inactive
same,outcome,[8],inactive
same,"activity change, negative = inhibition",[19],-0.483% (inactive)
same,max response,[19]; [21],-38.3%
same,max response,[19]; [22],-37.8%
same,Potency,[12],inactive
same,Potency,[13],inactive
CCOC(=O)CN1C(=O)CC(C[C@@H](O)C2C[C@@H](C)C[C@H](C)C2=O)CC1=O (stereo not given in full),Potency,[12],inactive
same,Potency,[13],inactive
C[C@H](N)C(=O)N[C@@H](C)C(=O)N[C@@H](Cc1ccccc1)C(=O)CCl (HELM PEPTIDE1{A.A.F.[ClC[*:1]]}$$$$V2.0),Potency,[12],inactive
same,Potency,[13],inactive
